High-throughput results: PubChem BioAssay, The Scripps Research Institute Molecular Screening Center
ULK1 primary: inhibitors of human ULK1 kinase. O75385. AID 1259251. inhibition, % at 5.96 µM. AlphaScreen Atg13 phosphorylation by ULK1, luminescence. 30,000 compounds, 1.9% hits; in the data active = inhibition above about 43%
ASK1 primary: inhibitors of human ASK1 kinase. Q99683. AlphaScreen MKK6 phosphorylation by ASK1, luminescence. inhibition, % at 7.44 µM. 22,000 compounds, 0.99% hits. AID 1159602; in the data active = inhibition above about 35%
Each line names hits and unclear results; the compound was inactive in the other large screens; ! = not confirmed by another sample. An excerpt weighted towards active compounds, which were near 2.4% of everything screened.

O=C(NC1CC1)c1ccc(-c2cccc(C(=O)NC3CC3)c2)cc1	none
Cc1ccccc1OCc1nc2ccc(-c3cn[nH]c3)cc2c(=O)[nH]1	none
c1cncc(CNc2nc(Nc3ccc4c(c3)OCO4)c3ncn(-c4ccsc4)c3n2)c1	ULK1 primary 53
CC(C)[C@H](O)C(=O)N[C@H]1CC[C@H](C(=O)Nc2ccc3[nH]ncc3c2)C1	none
COc1ccc(Nc2nccc(-c3cc(C#N)cc(N4CCOCC4)c3)n2)cc1	none
c1cncc(CNc2nc(Nc3ccc(N4CCOCC4)cc3)c3ncn(C4CCCCC4)c3n2)c1	ULK1 primary 62
Fc1cc(-c2nc(Nc3cccc(Cn4cccn4)c3)ncc2F)cc(N2CCOCC2)c1	none
COc1cc2nc(-c3ccc(C(=O)NC4CC4)cc3)nc(Nc3cc(OC)c(OC)c(OC)c3)c2cc1OC	none
Oc1c(Cl)cc(Cl)cc1Sc1cc(Cl)cc(Cl)c1O	ULK1 primary 83.8 (no result: ASK1 primary)
CC(=O)Nc1ccc(Nc2cc(C)nc(N3CCc4ccccc4C3)n2)cc1	none
O=C(NCCO)c1ccnc(-c2ccccc2)c1	none
N[C@@H]1CC[C@@H](C(=O)Nc2ccc3cnccc3c2)C1	none
c1ccc(CN2CCC(Nc3nc(Nc4ccc5ncccc5c4)nc4c3ncn4-c3ccsc3)CC2)cc1	none
OCC1CCCN1c1nc(Nc2ccc(N3CCOCC3)cc2)c2ncn(-c3ccccc3)c2n1 (stereo unspecified)	ULK1 primary 61
NC(Cc1cc(I)c(Oc2ccc(O)c(I)c2)c(I)c1)C(=O)O (stereo unspecified)	none (no result: ASK1 primary)
NC(=O)c1cnccc1Nc1ccnc(Nc2ccc(N3CCOCC3)cc2)c1	ULK1 primary 44
CC(=O)Nc1ccc(NC(=O)c2cccc(-c3ccc(C(=O)NC4CC4)cc3)c2)cc1	ULK1 primary 47
Cc1cnc(Nc2ccc(-n3ccnc3)cc2)nc1Nc1ccccc1	none
c1cc(Nc2cc(C3CC3)[nH]n2)cc(Nc2ccc(N3CCOCC3)cc2)n1	ULK1 primary 47
N#Cc1cc(-c2ccnc(Nc3ccc(N4CCOCC4)cc3)n2)cc(N2CCOCC2)c1	none
O=C(Cc1cc(-c2cccc(C(=O)NCCN3CCOCC3)c2)n[nH]1)Nc1ccccc1Cl	none
O=C(Nc1ccc(N2CCOCC2)cc1)c1cnc(N2CCOCC2)s1	ULK1 primary 45
c1cc(Cn2cccn2)cc(Nc2nccc(-c3cncc(N4CCOCC4)c3)n2)c1	ULK1 primary 80
CC(C(=O)Nc1cnn(-c2cccc(C(=O)Nc3ccc(N4CCOCC4)cc3)c2)c1)c1ccccc1 (stereo unspecified)	none
COc1cccc(Oc2ncc(F)c(-c3cc(F)cc(N4CCOCC4)c3)n2)c1	none
CCCNc1cc(NCc2ccc3c(c2)OCO3)nc(N)n1	none
Oc1cc(O)cc(O)c1	none (no result: ASK1 primary)
c1ccc(Nc2cc(Nc3ccc4c(c3)OCO4)ncn2)cc1	none
COc1cc(C=NNC(=O)c2ccncc2)ccc1O	none (no result: ASK1 primary)
CCCNc1ccnc(NC2CCC(O)CC2)n1 (stereo unspecified)	none
Cc1cnc(Nc2ccc(-n3ccnc3)cc2)nc1NCCCN1CCCC1=O	ULK1 primary 69
CC(C)n1cnc2c(Nc3ccc4c(c3)OCO4)nc(NCc3ccc4c(c3)OCO4)nc21	ASK1 primary 40
Cc1cncc(NC2CCCc3ccc(-n4cc(NC(=O)Nc5ccccc5)cn4)cc32)c1 (stereo unspecified)	none
c1cc(-c2ccnc(Nc3ccc(-c4nn[nH]n4)cc3)n2)cc(N2CCOCC2)c1	none
CN1CCN(C(=O)c2ccc(Nc3nccc(-c4ccccc4)n3)cc2)CC1	none
CS(=O)(=O)c1cccc(N2CCN(Cc3ccc4ccccc4c3)C2=O)c1	none (no result: ASK1 primary)
CCCNC(=O)c1ccc(-c2c(C)noc2C)s1	none
O=C(c1cccc(Nc2ccc3[nH]ncc3c2)n1)N1CCOCC1	ULK1 primary 48
Fc1cc(-c2nc(Nc3cccc(CN4CCOCC4)c3)ncc2F)cc(N2CCOCC2)c1	ULK1 primary 45
Cn1nccc1Nc1cccc(C(=O)NCCCN2CCCC2=O)n1	none
CCN(CC)c1nc(NCCCN2CCCC2=O)nc(NCc2nc3ccccc3[nH]2)n1	none
Cc1cc(Nc2ccc3c(c2)OCO3)nc(NC2CCC(O)CC2)n1 (stereo unspecified)	none
COc1ccc(-c2nc3ncnc(Nc4ccc(Oc5ccccc5)cc4)c3[nH]2)cn1	none
Nn1cnnc1N/N=C/c1cccc2ccccc12	ULK1 primary 60 (no result: ASK1 primary)
O=C(CCl)Nc1ccc(CN2CCCC2)cc1	ULK1 primary 66 (no result: ASK1 primary)
O=C1CCCN1CCCNc1cc(Nc2ccncn2)ncn1	none
CCCNc1ncnc2c1nc(Nc1cccnc1)n2C(C)C	none
CNC(=O)c1ccccc1Nc1cc(Nc2ccc(N3CCOCC3)cn2)ncc1C(F)(F)F	ULK1 primary 91
Cc1ccc(-c2ncn(-c3ccc(Nc4ncc(F)c(-c5cnn(C)c5)n4)cc3)n2)cn1	none
COC(=O)[C@@H](N)Cc1ccc(O)c(O)c1	none (no result: ASK1 primary)
